Source: PubChem BioAssay
KCNQ2 block – inhibitors of rat KCNQ2 potassium channel. O88943. AID 2156. B-score at 10 µM. CHO-K1 KCNQ2, FluxOR thallium flux, 20 min; active compounds read low. 310,000 tested, 1.1% active;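 active = fluorescence ratio B-score at most minus 3 library SDs, with starting brightness B-score within 2 library SDs, cut at about -5.5 in these data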
Target sequence (O88943 whole entry, looked up): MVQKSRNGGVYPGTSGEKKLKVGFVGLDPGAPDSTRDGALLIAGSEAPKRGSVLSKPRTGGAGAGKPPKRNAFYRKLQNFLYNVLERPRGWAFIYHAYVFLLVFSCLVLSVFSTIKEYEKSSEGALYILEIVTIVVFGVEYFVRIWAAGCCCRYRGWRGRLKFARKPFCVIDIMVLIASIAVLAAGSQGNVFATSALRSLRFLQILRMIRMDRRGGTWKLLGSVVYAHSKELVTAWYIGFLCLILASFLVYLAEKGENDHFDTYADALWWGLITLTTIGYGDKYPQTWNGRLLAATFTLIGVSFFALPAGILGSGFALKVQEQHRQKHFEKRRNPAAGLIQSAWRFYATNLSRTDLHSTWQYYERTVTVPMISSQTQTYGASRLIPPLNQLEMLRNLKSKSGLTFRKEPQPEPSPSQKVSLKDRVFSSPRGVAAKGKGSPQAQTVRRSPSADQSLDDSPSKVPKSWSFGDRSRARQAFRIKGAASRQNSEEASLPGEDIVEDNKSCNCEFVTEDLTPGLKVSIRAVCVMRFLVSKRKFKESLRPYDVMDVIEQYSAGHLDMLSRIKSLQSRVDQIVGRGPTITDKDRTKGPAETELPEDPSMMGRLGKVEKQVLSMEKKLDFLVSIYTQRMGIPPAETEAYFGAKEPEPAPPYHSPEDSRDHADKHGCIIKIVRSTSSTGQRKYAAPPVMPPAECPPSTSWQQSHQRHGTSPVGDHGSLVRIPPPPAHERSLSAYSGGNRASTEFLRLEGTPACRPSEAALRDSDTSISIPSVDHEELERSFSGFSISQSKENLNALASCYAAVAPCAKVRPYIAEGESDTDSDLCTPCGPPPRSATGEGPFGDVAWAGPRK
KCNQ2 pot – potentiators of rat KCNQ2 potassium channel. O88943. CHO-K1 KCNQ2, FluxOR thallium flux fluorescence; active compounds read high. B-score at 10 µM. 310,000 tested, 0.54% active. AID 2239;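 active = fluorescence ratio B-score at least 3 SD of library B-scores, with initial fluorescence B-score within 3 of them, cut at about 5.3 in these data; same plate scores as AID 2156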;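 also: B-score of peak minus minimum over baseline fluorescence ratio after K+ and Tl+ stimulus; positive B-score means potentiation of KCNQ2 with more thallium influx and brighter signal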
Numbers stand for hits. Sampled rows, rich in hits. Any-hit rate of the full collection: about 1.6%.

Cc1ccc(SCCNC(=O)/C=C/c2ccc([N+](=O)[O-])cc2)cc1 was read as KCNQ2 block inactive and KCNQ2 pot 6.2.
Screening Cc1cccc(OCC(=O)NC2CCCC2)c1 returned KCNQ2 block inactive and KCNQ2 pot inactive.
COc1cc(C(C)=O)ccc1OCC(=O)OCCCOC(=O)COc1ccc(C(C)=O)cc1OC was read as KCNQ2 block inactive and KCNQ2 pot inactive.
For O=C(NC(=S)N1CCc2ccccc21)c1ccccc1 the results were KCNQ2 block inactive and KCNQ2 pot 14.
CC(=O)NCCOc1cccc2ccccc12 was read as KCNQ2 block inactive and KCNQ2 pot inactive.
`CC(=O)Nc1ccccc1OCC(=O)NC(C)c1ccccc1` (centres undefined) gave KCNQ2 block inactive and KCNQ2 pot inactive.
`Cc1occc1C(=O)Nc1ccc2c(c1)OCCO2` gave KCNQ2 block inactive and KCNQ2 pot inactive.
For CC(C)c1ccc(/C=N/NC(=O)c2cccc(Cl)c2)cc1 the results were KCNQ2 block inactive.
For CCOC(=O)N1CCC(n2c(SCC(=O)N3CCCC3)nc3ccccc3c2=O)CC1 the results were KCNQ2 block inactive.
Cc1onc(-c2ccc3c(c2)OCO3)c1-c1ccc2[nH]ccc2c1 was read as KCNQ2 block -7.9 and KCNQ2 pot inactive.
For O=C(c1ccco1)N1CCCN(Cc2nc(-c3ccc4c(c3)OCO4)no2)CC1 the results were KCNQ2 block inactive and KCNQ2 pot inactive.
Cc1ccc(-n2nc(C)c3c(C)c(CCC(=O)Nc4ccc(CN5CCCC5)cc4)c(C)nc32)cc1 was read as KCNQ2 block -7.86 and KCNQ2 pot inactive.
CC(=O)O[C@@H]1[C@@H](O)[C@@H](O)[C@H](Oc2c(-c3ccc(O)cc3)oc3c(CC=C(C)C)c(O)cc(O)c3c2=O)O[C@H]1C was read as KCNQ2 block -10 and KCNQ2 pot inactive.
Screening O=C(CN(Cc1ccccc1)S(=O)(=O)c1ccc(Br)cc1)NCc1ccco1 returned KCNQ2 block -6.6 and KCNQ2 pot inactive.
Screening O=C(COc1ccccc1)NCC(c1ccco1)N1CCN(c2ccccc2)CC1 (centres undefined) returned KCNQ2 block inactive.
`CC12CCC(=O)N1C(C(=O)Nc1nc3ccc(Cl)cc3s1)CS2` (centres undefined) gave KCNQ2 block -6 and KCNQ2 pot inactive.
Screening COC(=O)c1cn(NC(=O)Cc2ccc(OC)c(OC)c2)c(=O)c2ccccc12 returned KCNQ2 block inactive.
`Clc1cccc(-c2nc(NCCCN3CCOCC3)c3ccccc3n2)c1` gave KCNQ2 block inactive.
Cc1ccc(OCCCCN2CCCCC2)c(C)c1 was read as KCNQ2 block inactive and KCNQ2 pot inactive.
`CCOC(=O)CCc1c(C)nc2c(c(C)nn2C(C)(C)C)c1C` gave KCNQ2 block -7.8 and KCNQ2 pot inactive.
`O=C(O)CC1(CC(=O)Nc2ccc(Br)cc2)CCCCC1` gave KCNQ2 block -7.58 and KCNQ2 pot inactive.
CC1(C)OC(=O)N(c2ccccc2)C12C=Cc1cc(Br)ccc1O2 (centres undefined) was read as KCNQ2 block inactive.
For CCN(CC(=O)NCc1cccs1)C(=O)c1cccc(S(=O)(=O)NC)c1 the results were KCNQ2 block inactive.
For Cc1nn(C)cc1/C=C1\SC(=S)NC1=O the results were KCNQ2 block inactive and KCNQ2 pot inactive.
Cc1ccc(S(=O)(=O)CCC(=O)OCc2nc(N)nc(Nc3ccccc3C)n2)cc1 was read as KCNQ2 block inactive and KCNQ2 pot inactive.
Cc1ccc(NC(=O)C2C3/C=C\CCCCC32)cc1 (centres undefined) was read as KCNQ2 block inactive and KCNQ2 pot inactive.
Screening Cn1c(=O)n(C)c2cc(NC(=O)c3ccccc3NS(C)(=O)=O)ccc21 returned KCNQ2 block inactive and KCNQ2 pot inactive.
Nc1ccccc1C(=O)Nc1cccc2ccccc12 was read as KCNQ2 block inactive.
`CCOc1ccc2[nH]c(=O)c(C(c3nnnn3Cc3ccco3)N3CCC(C)CC3)cc2c1` (centres undefined) gave KCNQ2 block inactive and KCNQ2 pot inactive.
`Cc1cccc(NC(=S)N2CCN(S(=O)(=O)c3ccc(F)cc3)CC2)c1` gave KCNQ2 block inactive.
`CCN(CC)S(=O)(=O)c1ccc(C)c(NC(=O)CNCCN(C(C)C)C(C)C)c1` gave KCNQ2 block inactive.
Screening Cc1cc(OCC(=O)NC2CC(C)(C)NC(C)(C)C2)c2c(C)cc(=O)oc2c1 returned KCNQ2 block inactive.
Screening Cc1oc2c(c1C(=O)c1ccccc1)C(=O)C(=O)c1ccccc1-2 returned KCNQ2 block -7.2 and KCNQ2 pot inactive.
For CCN(CC1CCCO1)C(=O)c1cc(COc2ccccc2SC)on1 (centres undefined) the results were KCNQ2 block inactive.
Screening O=C(NCC(=O)N1CCC2(CC1)NCCc1[nH]cnc12)c1ccccc1F returned KCNQ2 block inactive and KCNQ2 pot inactive.
For CC1(C)CC2CC(C)(CN2C(=S)NC(=O)c2ccccc2Cl)C1 (centres undefined) the results were KCNQ2 block inactive and KCNQ2 pot 10.
Screening COc1cc(C(=O)NCC(c2ccc(F)cc2)N2CCOCC2)ccc1OCc1ccccc1Cl (centres undefined) returned KCNQ2 block inactive.
`CN(CCOc1ccccc1)CC(=O)Nc1ccc([N+](=O)[O-])cc1Cl` gave KCNQ2 block inactive.
Screening NC(=O)c1ccc(NC(=O)COC(=O)C2(c3ccccc3F)CCCC2)cc1 returned KCNQ2 block inactive and KCNQ2 pot inactive.
`COc1ccccc1-c1cc(C(=O)N2CCN(c3ccccc3)CC2)no1` gave KCNQ2 block inactive.
`O=C(N/N=C/c1ccccn1)c1cc(C2CC2)nc2ccccc12` gave KCNQ2 block inactive.
COc1ccc(NC(=O)N2CCC(n3cnc4ccccc43)CC2)cc1 was read as KCNQ2 block inactive and KCNQ2 pot inactive.
`COc1ccc(OC)c(/C=N/NC(=O)C(O)c2ccccc2)c1` (centres undefined) gave KCNQ2 block inactive and KCNQ2 pot inactive.
Screening COc1ccc(C(OCC(O)CNC(C)c2ccccc2)c2ccc(OC)cc2)cc1 (centres undefined) returned KCNQ2 block inactive.
Screening COc1ccc(CC(=S)NCCc2ccccc2)cc1 returned KCNQ2 block -6 and KCNQ2 pot inactive.
Screening Cc1ccc(O)c(C(=O)CC(=O)c2cccc(F)c2)c1 returned KCNQ2 block inactive and KCNQ2 pot inactive.
`CCc1nc2ccccc2n1CCc1ccccc1` gave KCNQ2 block inactive.
Screening CC1(C)C(=O)NCCN1C(=O)CC1C(=O)NCCN1Cc1cccc(C(F)(F)F)c1 (centres undefined) returned KCNQ2 block inactive.
Screening O=C(Nc1nc2c(s1)CCc1ccccc1-2)c1cccs1 returned KCNQ2 block inactive and KCNQ2 pot inactive.
`Clc1ccc(SCc2cc(-c3ccc(Cl)cc3)on2)cc1` gave KCNQ2 block -7.5 and KCNQ2 pot inactive.
Screening CCc1nn(C(C)C(=O)N2CC(C)CC(C)C2)c(=O)c2cc3occc3n12 (centres undefined) returned KCNQ2 block -8.1 and KCNQ2 pot inactive.
COC(=O)C/C=C/[C@@H](C)[C@@H](/C=N/OC[C@H]1O[C@H](c2ccccc2)C=C[C@@H]1Oc1ccc(OC)cc1)OC was read as KCNQ2 block -6.9 and KCNQ2 pot inactive.
Screening Cn1cnnc1SCC(=O)NCCc1ccc(Cl)cc1Cl returned KCNQ2 block inactive.
